Values without a mark were called inactive.

This assay concerns Vero E6 infected with SARS-CoV-2. Nature of the assay: SARS-CoV-2 infection rate relative to infected DMSO; higher = more infection, active = 60 or less. The settings on record: 24 h.
Take `O=C1c2ccccc2-c2c(NCCc3ccccc3)c(=O)[nH]c3cccc1c23` (10 µM): the SARS-CoV-2 infection rate is 112%.
With `CCn1c(-c2nonc2N)nc2cncc(CNC3CCNCC3)c21` (10 µM) the figure was 106%.
Under `CCOC(=O)c1c(O)nc2cccc3c2c1-c1ccccc1C3=O` (10 µM) stands 117%; under `C[n+]1cc2c3c(ccc2c2ccc4cc5c(cc4c21)OCO5)OCO3` [sanguinarium-chloride] (10 µM), 94.5%.
With `Cc1cc(Cn2nnc3c(-c4ccco4)nc(N)nc32)ccc1N` [vipadenant] (10 µM) the figure was 110%; with `FCc1ccc(OCCOc2ccc(Cl)cc2Cl)c(Cl)n1` (10 µM), 116%; with `CC(C)Cc1ccc([C@@H](C)C(=O)NCCO)cc1` (racemic) [mabuprofen] (10 µM), 109%.
As to `O=C(O)CCC(=O)OC[C@@H](NC(=O)C(Cl)Cl)[C@H](O)c1ccc([N+](=O)[O-])cc1` [chloramphenicol-sodium-succinate] (10 µM), the SARS-CoV-2 infection rate was 108%.
With `CCCCCS(=O)(=O)CCCCCCCCCCn1c(-c2ccc(O)cc2)c(C)c2cc(O)ccc21` (0.833333 µM) the figure was 102%; with `COc1ccc(-c2ccc3c(N4CCOC[C@@H]4C)nc(N4CCOC[C@@H]4C)nc3n2)cc1CO` (0.833333 µM), 105%; with `COC(=O)[C@@H](N)CCCNC(=N)N[N+](=O)[O-]` (10 µM), 98.5%.
With `CS(=O)(=O)c1ccc(C2=C(c3ccccc3)C(=O)OC2)cc1` [rofecoxib] (10 µM) the figure was 96.5%; with `C=Cc1c(C)c2cc3nc(c(CC(=O)O)c4[n-]c(cc5nc(cc1[n-]2)C(C)=C5CC)c(C)c4C(=O)O)[C@@H](CCC(=O)O)[C@@H]3C.[Cu+2]` [chlorophyllin-copper] (10 µM), 108%; with `CN(C)CC(c1ccc(O)cc1)C1(O)CCCCC1` (stereo not given) [desvenlafaxine] (10 µM), 106%.
Under `CCCCNc1c(C(=O)OCC)c(C)nc2c1cnn2CC` [tracazolate] (10 µM) stands 92.5%; under `CC(C)C[C@H](NC(=O)CNC(=O)c1cc(Cl)ccc1Cl)B(O)O` [ixazomib] (0.833333 µM), 93.5%.
In the case of `O=C(O)CCC(=O)Nc1ccc(S(=O)(=O)Nc2nccs2)cc1` [succinylsulfathiazole] (10 µM), the SARS-CoV-2 infection rate was 100%.
With `CCN1CCN(c2ccc(Nc3cc(N(C)C(=O)Nc4c(Cl)c(OC)cc(OC)c4Cl)ncn3)cc2)CC1` (0.833333 µM) the figure was 117%; with `CC#CCC(C)[C@H](O)/C=C/[C@@H]1[C@H]2C/C(=C/CCCC(=O)O)C[C@H]2C[C@H]1O` (stereo not given in full) [iloprost] (10 µM), 108%; with `CN1C2CCCC1CC(NC(=O)c1nn(C)c3ccccc13)C2` (stereo not given) [granisetron] (10 µM), 98.5%.
Under `C#CC[C@H](c1nc2cc(Cl)ccc2c(=O)n1Nc1ccccc1)N(CCCN)C(=O)c1cccc(Cl)c1F` (0.833333 µM) stands 112%; under `c1ccc(C2CC2)c(OCC2=NCCN2)c1` [cirazoline] (10 µM), 102%; under `C=CC(=O)Nc1cccc(Oc2nc(Nc3ccc(N4CCN(C)CC4)cc3)ncc2Cl)c1` (10 µM), 118%.
With `O=C1c2c(O)ccc(O)c2C(=O)c2c(NCCNCCO)ccc(NCCNCCO)c21` [mitoxantrone] (0.833333 µM) the figure was 108%.
Take `O=c1[nH]cnc2nc[nH]c12` [hypoxanthine] (10 µM): the SARS-CoV-2 infection rate was 108%.
With `CN(C)CC(=O)Nc1ccc2[nH]c(=O)c3ccccc3c2c1` (10 µM) the figure was 92.5%.
Under `Clc1cccc(-n2nnnc2NCc2ccccc2Oc2ccccn2)c1Cl` (10 µM) stands 110%; under `CN1CCN(c2ccc3[nH]c(-c4ccc5[nH]c(-c6ccc(O)cc6)nc5c4)nc3c2)CC1` [pibenzimol] (10 µM), 110%; under `CCNC(=O)CC[C@H](N)C(=O)O` [L-theanine] (10 µM), 102%.
With `COc1ccsc1CNCC[C@@]1(c2ccccn2)CCOC2(CCCC2)C1` (10 µM) the figure was 103%; with `O=C(O)CCN(O)C(=O)CCCCCCCCC1CC1` (10 µM), 102%; with `CCCCCCCCCCCCCCCC[n+]1ccccc1` [cetylpyridinium] (0.833333 µM), 86%.
In the case of `CCCCCCCC/C=C\CCCCCCCC(N)=O` [oleamide] (10 µM), the SARS-CoV-2 infection rate was 94.5%.
With `Nc1nccc2c1ncn2C1C=C(CO)C(O)C1O` (stereo not given) [3-deazaneplanocin-A] (10 µM) the figure was 112%; with `C=CCc1ccc(O)c(-c2cc(CC=C)ccc2O)c1` [magnolol] (10 µM), 108%; with `COc1c(-c2ccc3cc(NS(C)(=O)=O)ccc3c2)cc(-n2ccc(=O)[nH]c2=O)cc1C(C)(C)C` [dasabuvir] (10 µM), 106%.
With `CCCCC/C=C\C/C=C\CCCCCCCC(=O)NCCCC(=O)O` [GABA-linoleamide] (10 µM) the figure was 97.5%; with `CN1[C@@H]2CC[C@H]1C[C@@H](OC(=O)C(CO)c1ccccc1)C2` (stereo not given in full) (10 µM), 106%.
For the compound `CC(C)[C@](O)(c1ccc2cc(OC(F)F)c(OC(F)F)cc2c1)c1c[nH]nn1` (10 µM), the SARS-CoV-2 infection rate is 102%.
With `CN(C)CCc1c[nH]c2ccc(C[C@H]3COC(=O)N3)cc12` [zolmitriptan] (10 µM) the figure was 92.5%.
